Compounds without any hit were thinned out: in the full panel of roughly 79,000, 15% have a hit. The source made the active and inactive calls. Rule as the data show it: active = growth inhibition above about 70%; inactive = the rest.
Experiments:
[1] = NCI Yeast Anticancer Drug Screen. Data for the wt1 strain (AID 149);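 also: 0% = growth of vehicle-treated wt1 cultures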; details: S. cerevisiae wt1 strain (SPY 50644) growth inhibition, active compounds read high
How it was run: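 Growth inhibition read against vehicle controls after compound exposure of the wt1 yeast strain.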

[2] = NCI Yeast Anticancer Drug Screen. Data for the rad50EPP+ strain (AID 151);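 also: 0% = growth of vehicle-treated control cultures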; details: S. cerevisiae rad50 mutant strain, active compounds read high
How it was run: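 Measured: growth inhibition of rad50EPP+ yeast. Reference: vehicle-treated controls. Screen uses strains with defined genetic alterations in DNA damage repair or cell cycle control.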

[3] = NCI Yeast Anticancer Drug Screen. Data for the mgt1 strain (AID 153); details: S. cerevisiae mgt1 mutant growth inhibition, active compounds read high
How it was run: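 Compounds were applied to mgt1 mutant yeast, and growth was then compared against vehicle-treated control cultures to give percent inhibition.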

[4] = NCI Yeast Anticancer Drug Screen. Data for the rad50 strain (AID 155);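 also: 0% = growth of vehicle-only cultures of the same strain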; details: S. cerevisiae rad50 strain growth inhibition, active compounds read high
How it was run: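 Readout: growth inhibition relative to vehicle-treated cultures. Compound exposure was carried out in a genetically defined yeast strain deficient in DNA damage repair.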

[5] = NCI Yeast Anticancer Drug Screen. Data for the mec2-1 strain (AID 157); details: S. cerevisiae mec2-1 strain, active compounds read high
How it was run: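 Compounds were applied to mec2-1 yeast cells. Their growth was then compared with that of vehicle-treated cultures to give growth inhibition.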

[6] = NCI Yeast Anticancer Drug Screen. Data for the rad14 strain (AID 159);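 also: 0% = growth of vehicle-treated control cultures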; details: S. cerevisiae rad14 strain growth inhibition, active compounds read high
How it was run: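 Growth inhibition vs vehicle controls; genetically altered yeast strain (DNA damage repair defect) treated with test compounds.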

[7] = NCI Yeast Anticancer Drug Screen. Data for the sgs1 mgt1 strain (AID 161);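 also: 0% = growth of cultures given vehicle only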; details: S. cerevisiae sgs1 mgt1 strain, active compounds read high
How it was run: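 This yeast growth screen uses a strain with defined DNA-repair lesions; compound-treated growth is compared with vehicle-treated growth.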

[8] = NCI Yeast Anticancer Drug Screen. Data for the CLN2oe strain (AID 163);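 also: 0% = growth of vehicle-only control cultures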; details: S. cerevisiae CLN2oe strain, active compounds read high
How it was run: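 Cells of an engineered yeast line with disturbed cell-cycle regulation are treated with compound. Inhibition of growth is then calculated relative to the vehicle-treated reference.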

[9] = NCI Yeast Anticancer Drug Screen. Data for the bub3 strain (AID 167); details: S. cerevisiae bub3 mutant strain, active compounds read high
How it was run: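 Readout: yeast growth inhibition, expressed relative to vehicle-only wells. The test organism is a mutant strain from a panel with lesions in DNA repair or checkpoint genes.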

[10] = NCI Yeast Anticancer Drug Screen. Data for the sgs1 strain (AID 173);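 also: 0% = growth of vehicle-only control cultures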; details: S. cerevisiae sgs1 mutant, active compounds read high
How it was run: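 Strain with an altered DNA repair or cell cycle pathway exposed to compound. Growth then measured. Value = inhibition versus vehicle control.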

[11] = NCI Yeast Anticancer Drug Screen. Data for the mlh1 rad18 strain (AID 175); details: S. cerevisiae mlh1 rad18 strain growth inhibition, active compounds read high
How it was run: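 A repair-deficient yeast strain is exposed to test compound, and growth is scored relative to vehicle-treated controls.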

[12] = NCI Yeast Anticancer Drug Screen. Data for the rad18 strain (AID 177); details: S. cerevisiae rad18 mutant growth inhibition, active compounds read high
How it was run: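 DNA-repair-defective yeast; compound treatment; growth inhibition scored against vehicle.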

[13] = NCI Yeast Anticancer Drug Screen. Data for the cln2 rad14 strain (AID 165);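 also: 0% = growth equal to vehicle treated cultures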; details: S. cerevisiae cln2 rad14 strain, active compounds read high
How it was run: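 Strain: cln2 rad14 yeast, altered in cell cycle control and DNA damage repair. Read-out: growth inhibition vs vehicle.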

[14] = NCI Yeast Anticancer Drug Screen. Data for the wt2 strain (AID 169);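 also: 0% = growth of vehicle-treated yeast cultures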; details: S. cerevisiae wt2 strain growth inhibition, active compounds read high
How it was run: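 Growth of compound-treated yeast is measured and expressed as inhibition relative to vehicle-only controls.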

[15] = NCI Yeast Anticancer Drug Screen. Data for the mlh1 strain (AID 171);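 also: 0% = growth of vehicle-treated control cultures of the same strain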; details: S. cerevisiae mlh1 strain growth inhibition, active compounds read high
How it was run: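 Test agents were incubated with yeast bearing a defined DNA damage repair or cell cycle control alteration; values are growth inhibition normalised to vehicle-treated cultures.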

[16] = at 5.0 µM (retest, dose inferred, filed as 0.5)
[17] = at 50.0 µM (retest, dose inferred, filed as 5.0)

Measured: growth inhibition

COc1ccc2cc(CN3CCC(C4CCN(Cc5ccc6cc(OC)ccc6c5)CC4)CC3)ccc2c1
inactive: [1]; at 1.2 µM -1% | [1]; at 3.7 µM -16% | [1]; at 11.0 µM 5% | [1]; at 33.0 µM 8% | [2]; at 1.2 µM -17% | [2]; at 3.7 µM -14% | [2]; at 11.0 µM -12% | [2]; at 33.0 µM -2% | [3]; at 1.2 µM -9% | [3]; at 3.7 µM -5% | [3]; at 11.0 µM 0% | [3]; at 33.0 µM 4% | [4]; at 1.2 µM -2% | [4]; at 3.7 µM 5% | [4]; [16] 1% | [4]; at 11.0 µM 9% | [4]; at 33.0 µM 26% | [4]; [17] 38% | [5]; at 1.2 µM -17% | [5]; at 3.7 µM -40% | [5]; [16] -2% | [5]; at 11.0 µM -40% | [5]; at 33.0 µM -31% | [5]; [17] 22% | [6]; at 1.2 µM -19% | [6]; at 3.7 µM -13% | [6]; at 11.0 µM -22% | [6]; at 33.0 µM 9% | [7]; [16] 7% | [7]; [17] 4% | [8]; at 1.2 µM 16% | [8]; at 3.7 µM 29% | [8]; at 11.0 µM 19% | [8]; at 33.0 µM 36% | [9]; at 1.2 µM -32% | [9]; at 3.7 µM -35% | [9]; [16] 19% | [9]; at 11.0 µM -28% | [9]; at 33.0 µM -20% | [9]; [17] 0% | [10]; at 1.2 µM 14% | [10]; at 3.7 µM 8% | [10]; at 11.0 µM 12% | [10]; at 33.0 µM 3% | [11]; [16] -8% | [11]; at 50.0 µM -19.2% | [12]; at 1.2 µM 0% | [12]; at 3.7 µM 0% | [12]; at 11.0 µM 3% | [12]; at 33.0 µM 22%
active: [1]; at 100.0 µM 98% | [2]; at 100.0 µM 98% | [3]; at 100.0 µM 97% | [4]; at 50.0 µM 88.8% | [4]; at 100.0 µM 97% | [5]; at 50.0 µM 75.7% | [5]; at 100.0 µM 98% | [6]; at 100.0 µM 97% | [7]; at 50.0 µM 83.2% | [8]; at 100.0 µM 98% | [9]; at 50.0 µM 89% | [9]; at 100.0 µM 98% | [10]; at 100.0 µM 98% | [11]; [17] 80% | [12]; at 100.0 µM 98%

OC1C#CCSCC#C/C=C\1 (stereo not drawn)
inactive: [1]; at 1.2 µM 9% | [1]; at 3.7 µM 3% | [1]; at 11.0 µM 14% | [1]; at 33.0 µM 55% | [2]; at 1.2 µM -22% | [2]; at 3.7 µM 15% | [2]; at 11.0 µM 13% | [2]; at 33.0 µM 23% | [3]; at 1.2 µM 9% | [3]; at 3.7 µM 2% | [3]; at 11.0 µM 14% | [3]; at 33.0 µM 43% | [4]; at 1.2 µM -24% | [4]; at 3.7 µM -17% | [4]; [16] 53% | [4]; at 11.0 µM 34% | [4]; at 33.0 µM 65% | [5]; at 1.2 µM 1% | [5]; at 3.7 µM 18% | [5]; [16] 62% | [5]; at 11.0 µM 14% | [5]; at 33.0 µM 54% | [6]; at 1.2 µM 4% | [6]; at 3.7 µM 6% | [6]; at 11.0 µM 12% | [6]; at 33.0 µM 51% | [7]; [16] -4% | [13]; [16] 60% | [13]; at 50.0 µM 52% | [9]; at 1.2 µM -8% | [9]; at 3.7 µM -16% | [9]; [16] 16% | [9]; at 11.0 µM 17% | [9]; at 33.0 µM -10% | [14]; at 1.2 µM -21% | [14]; at 3.7 µM -17% | [14]; at 11.0 µM 6% | [14]; at 33.0 µM -9% | [15]; at 1.2 µM -1% | [15]; at 3.7 µM 4% | [15]; at 11.0 µM 15% | [15]; at 33.0 µM 46% | [10]; at 1.2 µM 20% | [10]; at 3.7 µM 11% | [10]; at 11.0 µM 27% | [10]; at 33.0 µM 67% | [11]; [16] 62% | [12]; at 1.2 µM -27% | [12]; at 3.7 µM -21% | [12]; at 11.0 µM 4% | [12]; at 33.0 µM 49%
active: [1]; at 100.0 µM 97% | [2]; at 100.0 µM 86% | [3]; at 100.0 µM 95% | [4]; [17] 100% | [4]; at 50.0 µM 81.3% | [4]; at 100.0 µM 97% | [5]; [17] 100% | [5]; at 50.0 µM 78.4% | [5]; at 100.0 µM 97% | [6]; at 100.0 µM 98% | [7]; [17] 96% | [7]; at 50.0 µM 70.4% | [13]; [17] 93% | [9]; [17] 97% | [9]; at 50.0 µM 84.2% | [9]; at 100.0 µM 96% | [14]; at 100.0 µM 95% | [15]; at 100.0 µM 96% | [10]; at 100.0 µM 97% | [11]; [17] 100% | [11]; at 50.0 µM 79.2% | [12]; at 100.0 µM 92%

Reference: PubChem BioAssay (NCI)
